Assay results from ChEMBL document CHEMBL4513146, “CO-ADD screening of Karazin Kharkiv National University (Ukraine) compounds”.
Measured potencies and affinities stand elsewhere.

Columns and labels:
[1] = tested on: Staphylococcus aureus; settings: Concentration 32 ug.mL-1;; ASSAY_TEST Inhibition of Bacterial Growth; detection method Absorption (OD600); MEDIA CAMHB; plate type 384well; NBS; CORNING #3640; time 18 hr
[2] = tested on: Escherichia coli; settings: Concentration 32 ug.mL-1;; ASSAY_TEST Inhibition of Bacterial Growth; detection method Absorption (OD600); MEDIA CAMHB; plate type 384well; NBS; CORNING #3640; time 18 hr

SMILES	Inhibition [1]	Inhibition [2]
O=C(CSc1nnc2c(=O)n(-c3ccc(Br)cc3)ccn12)Nc1ccc(F)cc1	9.36%	-1.5%
CCc1ccc(NC(=O)CSc2nnc3c(=O)n(-c4ccccc4)ccn23)cc1	7.36%	-2.07%
COc1cccc(-n2ccn3c(SCC(=O)Nc4ccccc4F)nnc3c2=O)c1	8.86%	-8.93%
CCOc1ccc(-n2ccn3c(SC(CC)C(=O)Nc4ccc(C(C)C)cc4)nnc3c2=O)cc1 (centres undefined)	5.33%	-6.24%
CCOc1ccc(-n2ccn3c(SCC(=O)c4ccccc4)nnc3c2=O)cc1	6.87%	1.63%
CCOC(=O)c1ccccc1NC(=O)Cn1nc2ccc(Sc3ccc(C)cc3)nn2c1=O	14.05%	1.21%
Cc1ccc(NC(=O)Cn2nc3c(SCc4ccccc4)nccn3c2=O)cc1C	6.06%	-10.79%
COc1ccc(C)cc1NC(=O)Cn1nc2ccc(SCc3ccc(Cl)cc3)nn2c1=O	8.35%	-14.85%
Cc1ccc(NC(=O)Cn2nc3ccc(-c4ccc(C)c(C)c4)nn3c2=O)cc1	12.01%	-5.02%
O=C(CSc1nnc2c(=O)n(-c3ccccc3)ccn12)Nc1cccc(Cl)c1	1.05%	-12.66%
CCCCOc1ccc(-c2cc3c4nnc(SCC(=O)Nc5cc(F)ccc5C)n4ccn3n2)cc1	-12.48%	-11.69%
O=C(Cn1nc2ccc(Sc3cccc(F)c3)nn2c1=O)NCc1ccc(C(F)(F)F)cc1	12.64%	-0.57%
